Assay results published in PubChem BioAssay (NCI).
The panel holds about 83,000 compounds, 20% with a hit somewhere; the sample as a whole holds those more often.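 A percent growth of 40 corresponds to 60% growth inhibition; 0 means no net growth; -100 means all cells died. Active threshold: below 10.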 Calls of active or inactive are those of the source.

system: RXF 393 renal; assay: NCI-60 one-dose screen, 48 h (100 = growth as untreated, 0 = no growth, -100 = all killed); conditions: 10 µM unless noted

SMILES | growth
COc1ccc(C(=O)NC(=O)Nc2ccc3c(c2)NC(=O)/C3=C\c2[nH]c(C)c(CCC(=O)O)c2C)c(F)c1 | 21.1% (inactive)
Cn1c(I)c(C#C[Si](C)(C)C)c(=O)[nH]c1=O | -86.3% (active)
COC(=O)c1oc2c(C(C)=O)c(OCCCN(C)C)ccc2c1C | 96.1% (inactive)
CC(C)NCC(O)COc1ccc(CC(N)=O)cc1 (centres undefined) | 111% (inactive)
O=C(NCCNc1nccc(-c2c(-c3cccc(O)c3)nc3sccn23)n1)Nc1cccc(C(F)(F)F)c1 | 26.3% (inactive)
CNCCCOc1c(Br)cc(CCNC(=O)/C(Cc2ccc(OC)c(Br)c2)=N/O)cc1Br | 45.3% (inactive)
COc1cccc(-c2nc3sccn3c2-c2ccnc(NCCNC(=O)c3ccccc3)n2)c1 | 86.3% (inactive)
O=C(N/N=C1\SCC(=O)N1c1ccccc1)c1cc(-c2cc3ccccc3o2)nn1-c1ccccc1 | 101% (inactive)
Cc1ccc2c(c1)Nc1ccc(C)cc1C2(C)C | 101% (inactive)
COc1cc(NC(C)CCCN2C(=O)c3ccccc3C2=O)c2nccc(C)c2c1OC (centres undefined) | 106% (inactive)
NCC(=O)NS(=O)(=O)OC[C@H]1O[C@@H](n2cnc3c(N)ncnc32)[C@H](O)[C@@H]1O | -36.6% (active)
CCN(CC)CC(=O)Nc1c(C)cccc1C | 102% (inactive)
Nc1ncnc2c1c(-c1ccc(Oc3ccccc3)cc1)nn2C[C@@H]1SSC[C@H]1O | -9.3% (active)
COc1cc(/C=C\c2cc(/C=C\c3ccc(O)c(OC)c3)n(C(=O)CNc3ccccc3OC)n2)ccc1O | 90.2% (inactive)
